# PubChem BioAssay
# Values without a mark were called inactive. Active and inactive are the calls of the source.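 The calls were made as follows, unless noted: active = normalized viability below 100% at a tested concentration; inactive = the rest.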
# Columns and labels:
# [1] = ovarian cancer cell viability with rucaparib, profiling panel, oncology-focused library, rucaparib conditional (AID 1508598); settings: patient-derived ovarian cancer cells, CellTiter-Glo viability, 144 h, hits give low values
# [2] = target: NAD(+) hydrolase SARM1 (Homo sapiens) (UniProt Q6SZW1); experiment: SARM1 TIR NADase inhibitors, cell lysate, NAD-Glo luminescence (AID 1508614;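 active = compound whose remaining NAD level is above about 45 nM, limit read from the data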;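 also: higher remaining NAD means stronger inhibition of SARM1 NADase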); settings: SAM-TIR HEK293T lysate NADase, at 1 µM, hits give high values
# Chain of NAD(+) hydrolase SARM1 (Homo sapiens) (Q6SZW1 whole entry, looked up): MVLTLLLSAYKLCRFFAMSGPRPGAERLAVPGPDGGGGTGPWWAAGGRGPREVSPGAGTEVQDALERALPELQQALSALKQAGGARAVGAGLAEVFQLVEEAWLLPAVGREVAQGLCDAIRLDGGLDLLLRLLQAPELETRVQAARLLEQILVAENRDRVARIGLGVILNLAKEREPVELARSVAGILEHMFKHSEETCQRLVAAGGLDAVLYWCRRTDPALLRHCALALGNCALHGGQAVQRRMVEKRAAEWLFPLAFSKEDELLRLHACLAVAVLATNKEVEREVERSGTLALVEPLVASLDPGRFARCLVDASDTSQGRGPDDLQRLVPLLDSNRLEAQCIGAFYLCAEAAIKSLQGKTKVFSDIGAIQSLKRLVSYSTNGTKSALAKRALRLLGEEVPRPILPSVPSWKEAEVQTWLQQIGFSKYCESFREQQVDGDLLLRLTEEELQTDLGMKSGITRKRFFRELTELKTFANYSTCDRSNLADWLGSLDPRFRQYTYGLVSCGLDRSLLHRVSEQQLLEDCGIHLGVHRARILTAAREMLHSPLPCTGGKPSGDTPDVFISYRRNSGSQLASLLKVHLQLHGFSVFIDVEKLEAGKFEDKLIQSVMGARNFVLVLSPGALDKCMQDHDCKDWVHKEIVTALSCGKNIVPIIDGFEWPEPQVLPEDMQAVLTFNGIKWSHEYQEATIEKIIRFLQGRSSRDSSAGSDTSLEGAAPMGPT
# [3] = at 0.000305 µM, OCI-C5x cells, with rucaparib 10 µM, 100% = cells with rucaparib alone
# [4] = at 0.000305 µM, OCI-C5x cells, without rucaparib
# [5] = at 0.000305 µM, OCI-P5x cells, with rucaparib 20 µM, 100% = cells with rucaparib alone
# [6] = at 0.000305 µM, OCI-P5x cells, without rucaparib
# [7] = at 0.00122 µM, OCI-C5x cells, with rucaparib 10 µM, 100% = cells with rucaparib alone
# [8] = at 0.00122 µM, OCI-C5x cells, without rucaparib
# [9] = at 0.00122 µM, OCI-P5x cells, with rucaparib 20 µM, 100% = cells with rucaparib alone
# [10] = at 0.00122 µM, OCI-P5x cells, without rucaparib
# [11] = at 0.00488 µM, OCI-C5x cells, with rucaparib 10 µM, 100% = cells with rucaparib alone
# [12] = at 0.00488 µM, OCI-C5x cells, without rucaparib
# [13] = at 0.00488 µM, OCI-P5x cells, with rucaparib 20 µM, 100% = cells with rucaparib alone
# [14] = at 0.00488 µM, OCI-P5x cells, without rucaparib
# [15] = at 0.0195 µM, OCI-C5x cells, with rucaparib 10 µM, 100% = cells with rucaparib alone
# [16] = at 0.0195 µM, OCI-C5x cells, without rucaparib
# [17] = at 0.0195 µM, OCI-P5x cells, with rucaparib 20 µM, 100% = cells with rucaparib alone
# [18] = at 0.0195 µM, OCI-P5x cells, without rucaparib
# [19] = at 0.0781 µM, OCI-C5x cells, with rucaparib 10 µM, 100% = cells with rucaparib alone
# [20] = at 0.0781 µM, OCI-C5x cells, without rucaparib
# [21] = at 0.0781 µM, OCI-P5x cells, with rucaparib 20 µM, 100% = cells with rucaparib alone
# [22] = at 0.0781 µM, OCI-P5x cells, without rucaparib
# [23] = at 0.313 µM, OCI-C5x cells, with rucaparib 10 µM, 100% = cells with rucaparib alone
# [24] = at 0.313 µM, OCI-C5x cells, without rucaparib
# [25] = at 0.313 µM, OCI-P5x cells, with rucaparib 20 µM, 100% = cells with rucaparib alone
# [26] = at 0.313 µM, OCI-P5x cells, without rucaparib
# [27] = at 1.25 µM, OCI-C5x cells, with rucaparib 10 µM, 100% = cells with rucaparib alone
# [28] = at 1.25 µM, OCI-C5x cells, without rucaparib
# [29] = at 1.25 µM, OCI-P5x cells, with rucaparib 20 µM, 100% = cells with rucaparib alone
# [30] = at 1.25 µM, OCI-P5x cells, without rucaparib
# [31] = at 5 µM, OCI-C5x cells, with rucaparib 10 µM, 100% = cells with rucaparib alone
# [32] = at 5 µM, OCI-C5x cells, without rucaparib
# [33] = at 5 µM, OCI-P5x cells, with rucaparib 20 µM, 100% = cells with rucaparib alone
# [34] = at 5 µM, OCI-P5x cells, without rucaparib
smiles,measurement,setting,value
COc1cccc2c1C(=O)c1c(O)c3c(c(O)c1C2=O)C[C@@](O)(C(=O)CO)C[C@H]3O[C@H]1C[C@H](N)[C@@H](O)[C@H](C)O1,viability,[1]; [3],101%
same,viability,[1]; [4],108%
same,viability,[1]; [5],107%
same,viability,[1]; [6],105%
same,viability,[1]; [7],94.3% (active)
same,viability,[1]; [8],106%
same,viability,[1]; [9],103%
same,viability,[1]; [10],106%
same,viability,[1]; [11],90.6% (active)
same,viability,[1]; [12],95.4% (active)
same,viability,[1]; [13],106%
same,viability,[1]; [14],97.5% (active)
same,viability,[1]; [15],78.4% (active)
same,viability,[1]; [16],75.5% (active)
same,viability,[1]; [17],92% (active)
same,viability,[1]; [18],54.5% (active)
same,viability,[1]; [19],103%
same,viability,[1]; [20],83.9% (active)
same,viability,[1]; [21],54% (active)
same,viability,[1]; [22],30.8% (active)
same,viability,[1]; [23],37.5% (active)
same,viability,[1]; [24],43.3% (active)
same,viability,[1]; [25],45.3% (active)
same,viability,[1]; [26],15.5% (active)
same,viability,[1]; [27],15.6% (active)
same,viability,[1]; [28],31.1% (active)
same,viability,[1]; [29],11.7% (active)
same,viability,[1]; [30],10.8% (active)
same,viability,[1]; [31],8.09% (active)
same,viability,[1]; [32],2.52% (active)
same,viability,[1]; [33],3.69% (active)
same,viability,[1]; [34],5.43% (active)
Cc1cc2c(C(=O)NC[C@H](C)c3ccccc3)c(O)c(O)cc2c(O)c1-c1c(C)cc2c(C(=O)NC[C@H](C)c3ccccc3)c(O)c(O)cc2c1O,viability,[1]; [3],120%
same,viability,[1]; [4],108%
same,viability,[1]; [5],99.3% (active)
same,viability,[1]; [6],89.3% (active)
same,viability,[1]; [7],132%
same,viability,[1]; [8],116%
same,viability,[1]; [9],98.5% (active)
same,viability,[1]; [10],89.2% (active)
same,viability,[1]; [11],128%
same,viability,[1]; [12],110%
same,viability,[1]; [13],97.9% (active)
same,viability,[1]; [14],91.4% (active)
same,viability,[1]; [15],124%
same,viability,[1]; [16],116%
same,viability,[1]; [17],102%
same,viability,[1]; [18],91.3% (active)
same,viability,[1]; [19],122%
same,viability,[1]; [20],110%
same,viability,[1]; [21],105%
same,viability,[1]; [22],95.4% (active)
same,viability,[1]; [23],119%
same,viability,[1]; [24],106%
same,viability,[1]; [25],96.3% (active)
same,viability,[1]; [26],93.3% (active)
same,viability,[1]; [27],123%
same,viability,[1]; [28],106%
same,viability,[1]; [29],99.6% (active)
same,viability,[1]; [30],91.3% (active)
same,viability,[1]; [31],15.2% (active)
same,viability,[1]; [32],17.1% (active)
same,viability,[1]; [33],2.71% (active)
same,viability,[1]; [34],9.17% (active)
c1ccc(Cn2c(-c3ccc(OC[C@H](C4CCNCC4)n4c(-c5ccccc5)nc5ccccc54)cc3)nc3ccccc32)cc1,viability,[1]; [3],117%
same,viability,[1]; [4],110%
same,viability,[1]; [5],90.3% (active)
same,viability,[1]; [6],96.7% (active)
same,viability,[1]; [7],123%
same,viability,[1]; [8],125%
same,viability,[1]; [9],98.1% (active)
same,viability,[1]; [10],99.5% (active)
same,viability,[1]; [11],125%
same,viability,[1]; [12],126%
same,viability,[1]; [13],99.2% (active)
same,viability,[1]; [14],101%
same,viability,[1]; [15],121%
same,viability,[1]; [16],107%
same,viability,[1]; [17],96.1% (active)
same,viability,[1]; [18],106%
same,viability,[1]; [19],110%
same,viability,[1]; [20],117%
same,viability,[1]; [21],95.8% (active)
same,viability,[1]; [22],105%
same,viability,[1]; [23],118%
same,viability,[1]; [24],120%
same,viability,[1]; [25],105%
same,viability,[1]; [26],109%
same,viability,[1]; [27],130%
same,viability,[1]; [28],131%
same,viability,[1]; [29],33.8% (active)
same,viability,[1]; [30],102%
same,viability,[1]; [31],1.56% (active)
same,viability,[1]; [32],3.14% (active)
same,viability,[1]; [33],1.07% (active)
same,viability,[1]; [34],1.44% (active)
CC1(C)C2CCC1(CS(=O)(=O)O)C(=O)C2=Cc1ccc(C=C2C(=O)C3(CS(=O)(=O)O)CCC2C3(C)C)cc1,remaining NAD,[2],10 nM
CC[C@]1(O)C[C@@H]2CN(CCc3c([nH]c4ccccc34)[C@@](C(=O)OC)(c3cc4c(cc3OC)N(C=O)[C@@H]3C45CCN4CC=C[C@](CC)([C@H]45)[C@H](OC(C)=O)[C@]3(O)C(=O)OC)C2)C1 (some centres undefined),viability,[1]; [3],113%
same,viability,[1]; [4],99.3% (active)
same,viability,[1]; [5],88.8% (active)
same,viability,[1]; [6],86.4% (active)
same,viability,[1]; [7],120%
same,viability,[1]; [8],98.8% (active)
same,viability,[1]; [9],102%
same,viability,[1]; [10],90.1% (active)
same,viability,[1]; [11],101%
same,viability,[1]; [12],103%
same,viability,[1]; [13],105%
same,viability,[1]; [14],86.3% (active)
same,viability,[1]; [15],88.9% (active)
same,viability,[1]; [16],66.1% (active)
same,viability,[1]; [17],70.6% (active)
same,viability,[1]; [18],25.9% (active)
same,viability,[1]; [19],45.1% (active)
same,viability,[1]; [20],37.2% (active)
same,viability,[1]; [21],51% (active)
same,viability,[1]; [22],17.4% (active)
same,viability,[1]; [23],42.3% (active)
same,viability,[1]; [24],27.2% (active)
same,viability,[1]; [25],56.1% (active)
same,viability,[1]; [26],16.7% (active)
same,viability,[1]; [27],34.8% (active)
same,viability,[1]; [28],21.4% (active)
same,viability,[1]; [29],51% (active)
same,viability,[1]; [30],12.7% (active)
same,viability,[1]; [31],41.7% (active)
same,viability,[1]; [32],24.9% (active)
same,viability,[1]; [33],50.9% (active)
same,viability,[1]; [34],13.1% (active)
